# NRP1-CendR mod – NRP-1/CendR interaction modulation. AID 602438. 0.85% of 360,000 active. FAM-RPARPAR peptide binding to NRP-1, fluorescence polarization. inhibition, % at 25 µM;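 active = inhibition or corrected inhibition above about 18%, plus a signal ratio from 0.5 to 1.5, limit read from the data, passing the limit was not always enough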
# Target sequence (O14786 whole entry, looked up): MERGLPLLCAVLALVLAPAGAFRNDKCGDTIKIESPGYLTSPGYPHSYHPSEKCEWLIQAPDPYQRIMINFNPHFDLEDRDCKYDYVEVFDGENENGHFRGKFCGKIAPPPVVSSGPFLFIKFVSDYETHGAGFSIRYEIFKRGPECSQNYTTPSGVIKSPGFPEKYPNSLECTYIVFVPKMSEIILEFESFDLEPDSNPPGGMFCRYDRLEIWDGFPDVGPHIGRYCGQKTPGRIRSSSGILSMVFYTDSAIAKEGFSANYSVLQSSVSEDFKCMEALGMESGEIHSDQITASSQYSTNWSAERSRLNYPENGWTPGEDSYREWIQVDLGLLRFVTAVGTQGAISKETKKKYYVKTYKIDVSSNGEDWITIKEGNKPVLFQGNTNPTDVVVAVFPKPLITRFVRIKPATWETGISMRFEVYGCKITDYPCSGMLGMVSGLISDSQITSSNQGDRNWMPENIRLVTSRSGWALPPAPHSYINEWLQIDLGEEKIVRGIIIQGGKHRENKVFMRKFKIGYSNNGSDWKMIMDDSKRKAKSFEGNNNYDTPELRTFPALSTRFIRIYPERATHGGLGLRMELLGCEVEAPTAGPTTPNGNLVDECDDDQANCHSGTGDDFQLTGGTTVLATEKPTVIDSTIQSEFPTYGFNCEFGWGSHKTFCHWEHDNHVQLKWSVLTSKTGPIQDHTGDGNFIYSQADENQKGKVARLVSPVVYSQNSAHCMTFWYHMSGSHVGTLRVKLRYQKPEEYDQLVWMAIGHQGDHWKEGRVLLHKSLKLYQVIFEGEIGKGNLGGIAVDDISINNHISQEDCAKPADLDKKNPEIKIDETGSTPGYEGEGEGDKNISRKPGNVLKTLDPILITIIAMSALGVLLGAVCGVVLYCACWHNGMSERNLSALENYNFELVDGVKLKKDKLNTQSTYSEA
# MEKK2wt PB1 HTS – raises or lowers MEK5 binding to wildtype human MEKK2 PB1 domain; bead flow cytometry, Alexa488-MEK5 binding to MEKK2 WT; actives lie on both sides; binding response (% of control), % at 10 µM; Q9Y2U5; 1.1% of 290,000 active; in the data active = binding response below about 67% or above about 130%
# SKN-1 inh – blocks SKN-1 activity in C. elegans; C. elegans VP596 Pgst-4::GFP/RFP ratio, acrylamide-induced, 24 h; inhibition, % at 21.8 µM; 0.49% of 360,000 active; AID 624304;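 active = interference check ratio from 0.5 to 1.5 plus GFP to RFP signal ratio inhibition reaching or exceeding a fixed threshold, cut at about 30% in these data, passing the limit was not always enough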
# MEKK3 PB1 HTS – MEKK3-MEK5 PB1 interaction, increase or decrease; bead-based flow cytometry, Alexa488-MEK5 binding to MEKK3; actives lie on both sides; 0 = blocked by unlabeled MEK5, 100 = vehicle; binding response (% of control), % at 10 µM; 1.4% of 290,000 active;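 active = binding response more than 3 SD above or below the average of its plate-row segment, actives on both sides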;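 note: Alexa488 bead fluorescence after subtracting the streptavidin-only scavenger bead signal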
# MEKK2 mut-MEK5 – signal of MEK5 binding to mutant human MEKK2 PB1 domain | bead flow cytometry, Alexa488-MEK5 binding to MEKK2 mutant | percent response, % at 10 µM | 0.35% of 290,000 active | AID 1530; in the data active = percent response above about 24%, passing the limit was not always enough
# Hits are given with their value; – = inactive; · = no result given; [ ] = another dose, or the depositor's remark. This is a sample that favours compounds with a hit; in the whole collection about 3.2% have one here.
SMILES,NRP1-CendR mod,MEKK2wt PB1 HTS,SKN-1 inh,MEKK3 PB1 HTS,MEKK2 mut-MEK5
CN(C)CCNCCCNc1c2ccccc2nc2cccc([N+](=O)[O-])c12,31,·,–,·,·
Cc1cc(N/C=C/C(=O)c2ccccc2)ccc1Br,–,–,–,–,–
Cc1ccc(-c2cc(C(F)F)n3ncc(C(=O)N4CCN(c5cccc(C)c5C)CC4)c3n2)cc1,–,–,39,–,–
Cc1c(C)n(C)c2ccc(C(=O)NCCCN3CCCC3)cc12,–,142,–,–,–
CC(C)NC(=O)c1cc(C2CCCCN2S(=O)(=O)c2ccccc2)on1 (stereo not drawn),–,·,–,·,·
COc1ccc(N/C=C\C(=O)c2ccc3c(c2)OCO3)cc1OC,–,–,–,–,–
N/C(=N\OC(=O)c1ccccc1Cl)c1ccccc1,–,–,61,–,–
CC(C)(C)c1ccc(Nc2n[nH]c3ccccc23)cc1,–,·,–,·,·
O=C(NCCc1ccc(Cl)cc1)c1cc(S(=O)(=O)N2CCCCC2)c[nH]1,–,–,–,–,–
CCOC(=O)NC1Cc2ccccc2C1Sc1ccccn1 (stereo not drawn),–,–,–,–,–
Cc1cc(N(C)N)nc(NC(=O)NS(=O)(=O)c2ccccc2Cl)n1,–,–,–,–,–
O=C1CC(Nc2ccccc2)C(=O)N1CCc1ccccc1 (stereo not drawn),–,–,–,–,–
C=C1c2ccccc2S(=O)(=O)N(Cc2ccccc2)C1COCc1ccccc1 (stereo not drawn),28,–,–,–,–
O=C(NC1C2CC3CC(C2)CC1C3)c1ccc(Br)o1 (stereo not drawn),–,–,–,–,–
CC1=Nc2ccccc2/C1=C\c1nc(-c2ccccc2)oc1O,–,4.0,–,–,–
Cc1ccccc1S(=O)(=O)Nc1nc2ccccc2nc1NCCO,31,–,–,–,–
Cc1ccccc1-c1cnc2c(c1)C(=O)N([C@H](C)CO)C[C@@H](C)[C@H](CN(C)C(=O)c1ccncc1)O2,–,·,–,·,·
O=C(CNC(=O)C12CC3CC(CC(C3)C1)C2)NC1=NCCS1,26,–,–,–,–
C=CCN(CC=C)Cc1cc(=O)oc2cc(OC)ccc12,–,·,–,·,·
CCOc1ccccc1NC(=O)Cn1c(=O)n(-c2ccccc2)c(=O)c2oc3ccccc3c21,–,5.0,–,–,–
CCOc1ccccc1N1CCN(C(=O)c2cc(-c3cccnc3)nc3c(Cl)cccc23)CC1,–,–,–,–,–
COc1ccc(/C=C/C(=O)c2nc3ccccc3n2CC(=O)c2ccc(OC)cc2)cc1,–,–,44.5,–,–
OCC1(Cc2cccc(C(F)(F)F)c2)CCN(Cc2cc3ccccc3o2)CC1,–,–,–,–,–
CCCOc1ccc2cc(-c3ccccn3)c(=O)oc2c1,–,–,45,–,–
CCOC(=O)Cn1c(=O)n(Cc2ccco2)c(=O)c2ccc(C(=O)NC3CCCC3)cc21,33,–,–,–,–
SMILES,NRP1-CendR mod,MEKK2wt PB1 HTS,SKN-1 inh,MEKK3 PB1 HTS,MEKK2 mut-MEK5
CCOc1ccccc1NC(=O)Cn1c(=O)oc2cc(Cl)ccc21,–,–,35.1,–,–
O=C(O)C1=C2C(=O)Nc3cccc(c32)C2(C1)C(=O)Nc1ccccc12 (stereo not drawn),–,·,35.7,·,·
COc1ccccc1-c1nnc(Nc2nc3c(OC)cccc3s2)o1,–,–,–,–,–
CC(C)(C)OC(=O)N[C@H](C(=O)OC(C)(C)C)c1ccc2ccccc2c1,–,·,–,·,·
COC(=O)c1ccc(Nc2cc(C)nc3ncnn23)cc1,–,–,37,–,–
O=C(CC1SC2=NCCN2C1=O)Nc1ccc(Cl)cc1 (stereo not drawn),27,–,–,–,–
CC(C)NC(=O)Nc1ccc2c(c1)C(=O)N([C@H](C)CO)C[C@H](C)[C@@H](CN(C)C(=O)Nc1ccc3c(c1)OCO3)O2,–,·,–,·,·
COc1ccc(NC(=O)c2ccc3c(c2)OCO3)cc1Cl,–,–,41,–,–
COc1cccc(C2Nc3ccc4ccccc4c3C3=C2C(=O)CC(C)(C)C3)c1OCC(=O)O (stereo not drawn),–,–,35,–,–
Cc1ccc(NC(=S)c2nc3ccccc3s2)cc1,–,–,35.3,–,–
Cc1cc(NC(=O)CN2C(=O)NC(C)(c3ccccc3)C2=O)no1 (stereo not drawn),–,–,–,–,–
Clc1ccccc1N=Nc1ccccn1,41,·,–,·,·
CCOc1cc2c(cc1OCC)C(C(=O)O)C(c1cc(OC)c(OC)c(OC)c1)N(C)C2=O (stereo not drawn),–,–,36,–,–
Cn1c(=O)c2ncn(CC(=O)N/N=C/C=C/c3ccccc3)c2n(C)c1=O,–,–,–,–,–
Cc1cccc(-n2ncc3c2CCCC3NC(=O)CCN2CCCCO2)c1C (stereo not drawn),23.0,–,–,–,–
O=[N+]([O-])c1ccc(OCc2cnc(Cl)s2)cc1,–,–,54.1,–,–
COc1cc(OC)cc(C(=O)NCC(=O)OCC(=O)NC2CCCc3ccccc32)c1 (stereo not drawn),–,·,–,·,·
O=S(=O)(Nc1cccc(-n2cnnn2)c1)c1ccc(Cl)cc1,–,–,–,–,–
CCC1(O)CC2CN(CCc3c([nH]c4ccccc34)C(C(=O)OC)(c3cc4c(cc3OC)N(C=O)C3C(O)(C(=O)OC)C(OC(C)=O)C5(CC)C=CCN6CCC43C65)C2)C1 (stereo not drawn),–,·,–,·,·
O=C(Nc1ccc2c(c1)OCO2)c1cccc(F)c1,–,–,40,–,–
CC(=O)C1=C(O)C(=O)N(c2ccc(S(=O)(=O)Nc3nccs3)cc2)C1c1ccc(F)cc1 (stereo not drawn),–,–,–,–,–
CC1CCN(C(=O)c2[nH]cnc2C(=O)Nc2cccc(Cl)c2)CC1,–,·,–,·,·
COc1ccc(/C=N\NS(=O)(=O)c2ccc(Cl)cc2)cc1COc1ccccc1[N+](=O)[O-],24.4,–,–,–,–
Cn1nc2c3cc(F)ccc3n(Cc3ccc(F)cc3)cc-2c1=O,–,–,–,–,–
COC(=O)[C@H]1CN(C(=O)c2ccccc2)C(=O)N1,25,–,–,–,–
CCc1ccc(C(=O)NNC(=O)c2cccc(N3C(=O)CCC3=O)c2)cc1,–,·,–,·,·

# Screening data (PubChem BioAssay)
